{
  "source": "PubChem BioAssay (NCATS)",
  "note": "Inconclusive results are not listed. A call without a number means that no potency is given here. The source holds several records for some structures; these can differ, active in one and inactive in another. Calls of active or inactive are those of the source. The call rests on the fitted dose curve; in most records, active means well fitted inhibition curve with a large enough effect; inconclusive means small, poorly fitted or top-dose-only effect, or effect the other way; inactive means flat fitted curve, though single readings scatter. Potency means the concentration at half of the fitted maximal effect.",
  "data": [
    {"test": "qHTS for Inhibitors of Plasmodium falciparum (GB4) proliferation (AID 504315); further: nearly all actives have a fitted effect of over 50% in size", "details": "P. falciparum GB4 in erythrocytes, SYBR Green DNA, 72 h; series mostly up to 6.7 µM", "description": "Plasmodium falciparum is a virulent malarial parasite that kills 1-2 million people worldwide each year. Malaria not only inflicts tremendous suffering and morbidity on the human population, but has dramatically influenced the course of civilization with profound sociological and economic implications (Shah, S. 2010). Transmitted by mosquitoes, the sporozoite form of the parasite enters the blood stream to infect hepatocytes, where they become merozoites that infect red blood cells (erythrocytes). Within erythrocytes, merozoites begin a […] cycle of growth and division, after which the parasite is released to infect new red blood cells. Gametocytes, which form within erythrocytes as well, circulate in the bloodstream and are ingested by the mosquito, thereby completing the life cycle (see CDC website). To profile malarial lines for differential chemical responses and to identify inhibitors of malarial growth, an assay that measures P. falciparum growth and replication within erythrocytes was employed. This assay uses a DNA binding fluorescent dye (SYBR Green) to detect parasite DNA following cell lysis. Because mature erythrocytes lack DNA, only Plasmodium-derived DNA is detected. The P. falciparum line cp250, derived from a malarial isolate from Cambodia, (Mu, J., et al. 2010) was added to the panel of lines, Dd2, HB3, 7G8 and GB4 in this study. Laboratory of Assay Development and Screening Technology [ADST] and NIH Chemical Genomics Center [NCGC] Boston University, Chemistry Department, Center for Chemical Methodology and Library Development [CMLD-BU] NIH National Institute of Allergy and Infectious Diseases [NIAID]\nADST Assay Protocol Summary: The 1536-well SYBR Green viability assay was based on the method of Bennett et al (2004) and described previously in 1536-well format (Yuan J., et al. 2009). For screening 3 ul culture medium was dispensed into 1536 well black clear bottom plates (Aurora Biotechnologies) using a Multidrop Combi (Thermo Fisher Scientific Inc.), 23 nL compounds in DMSO were added by a pin transfer (Cleveland, P.H. and Koutz, P.J, 2005) using a pin tool-based delivery system (Kalypsys), and 5 ul of erythrocytes infected with P. falciparum one of five lines (cp250, Dd2, HB3, 7G8 or GB4, 0.3% parasitemia, 2.5% hematocrit final concentration) were added. The plates were incubated at 37C in a humidified incubator in 5% CO2 for 72 h, and 2 ul lysis buffer (20 mM Tris HCl, 10 mM EDTA, 0.16% saponin, 1.6% triton X, 10X SYBR Green I (supplied as 10,000X final concentration by Invitrogen) was added to each well. The plates were mixed for 25 sec with gentle shaking and incubated overnight at room temperature in the dark. The following morning, fluorescence intensity at 485(14) nm excitation and 535(25) nm emission wavelengths was measured on an EnVision (Perkin Elmer) plate reader. Plate reads were normalized relative to the control inhibitor (0.29 uM artemisinin) and vehicle (DMSO) wells present on each plate and then corrected by an algorithm using vehicle-only control plates at the beginning and end of the compound plate stack. References Shah, S. (2010). The Fever: how malaria has ruled humankind for 500,000 years. New York, Sarah Crichton Books. CDC web site, http://www.cdc.gov/malaria/about/biology/index.html Mu, J., Myers, R.A., Jiang, H., Liu, S., Ricklefs, S., Waisberg, M., Chotivanich, K., Wilairatana, P., Krudsood, S., White, N.J., et Plasmodium falciparum genome-wide scans for positive selection, recombination hot spots and resistance to antimalarial drugs Nature Genetics 2010, 42, pp 268-271 Bennett TN, Paguio, M., Gligorijevic, B., Seudieu, C., Kosar, A. D., Davidson, E., and Roepe, P. D. Novel, rapid, and inexpensive cell-based quantification of antimalarial drug efficacy Antimicrobial Agents Chemother. 2004, 48(5): pp 1807-10 Yuan J, Johnson RL, Huang RL, Wichterman J, Jiang HY, Hayton K, Fidock DA, Wellems TE, Inglese J, Austin CP, Su XZ. […]", "values": [
      {"smiles": "CCCCc1cc2c(cn1)=C(OC(=O)CCC(=O)OC)C(C)(OC(=O)CC)C(=O)C=2", "note": "(stereo not given)", "Potency": "1.69 µM (active)"},
      {"smiles": "COc1cccc([C@@H]2Oc3ccc(OC)cc3C(=O)[C@@H]2OC(=O)Nc2cc(OC)c(OC)c(OC)c2)c1", "Potency": "inactive"},
      {"smiles": "COc1ccc(C(=O)Oc2cc(OC)cc(OC)c2C(C)=O)cc1", "Potency": "inactive"},
      {"smiles": "COC(=O)c1ccc(CN2C(=O)[C@]3(OCCC=C[C@@H]3C)c3ccccc32)cc1", "Potency": "inactive"},
      {"smiles": "CC1(OC(=O)c2cccs2)C(=O)C=C2C=C(c3ccsc3)OC=C2C1=O", "note": "(stereo not given)", "Potency": "inactive"},
      {"smiles": "CC1(OC(=O)C2CCCC2)C(=O)C=C2C=C(c3ccsc3)N(Cc3ccc4c(c3)OCO4)C=C2C1=O", "note": "(stereo not given)", "Potency": "inactive"},
      {"smiles": "CCCC[C@]12Cc3ccccc3[C@H](O1)c1c(cc(-c3ccccc3)oc1=O)O2", "Potency": "1.69 µM (active)"},
      {"smiles": "COC(=O)C[C@H]1c2ccccc2C2=C(C[C@@H](C)[C@H]3C(=O)NC(=O)[C@@H]23)N1C(=O)OC", "Potency": "inactive"},
      {"smiles": "FC(F)(F)c1cc(NC(=S)NC(c2ccccc2)c2ccccc2)cc(C(F)(F)F)c1", "Potency": "1.51 µM (active) and inactive"},
      {"smiles": "CCCCCC1=CC2=C(C(=O)OC)C(c3ccccc3)NC(=O)N2CC1", "note": "(stereo not given)", "Potency": "inactive"},
      {"smiles": "COCOc1ccc(Br)cc1C(=O)[C@@H]1O[C@@H]1c1cccc(OC)c1", "Potency": "inactive"},
      {"smiles": "COc1cccc(CO[C@H]2C=C[C@@H](c3ccccc3)O[C@H]2CN=[N+]=[N-])c1", "Potency": "inactive"},
      {"smiles": "CCN1C(=NCCOC)N[C@@H](c2ccccc2)[C@H](C(=O)OC)[C@H]1C", "Potency": "inactive"},
      {"smiles": "N#Cc1ccc2c(c1)C[C@]1(c3ccsc3)OC3=C(C(=O)OC4(CCCCC4)C3)[C@H]2O1", "Potency": "inactive"},
      {"smiles": "COC(=O)C1=C(C(=O)OC)[C@@H]2N(Cc3ccccc3)c3ccccc3[C@@]23C[C@@H](C(=O)OC)N(C(=O)Nc2ccc(C(F)(F)F)cc2)C3=N1", "Potency": "inactive"},
      {"smiles": "CCCCCCCc1cc2ccccc2c2c(C(=O)OC)c(C(=O)OC)c(C(=O)OC)n12", "Potency": "inactive"},
      {"smiles": "C=CCN1C(=O)[C@]2(OCCC=C[C@@H]2C)c2cc(OC)ccc21", "Potency": "inactive"},
      {"smiles": "COC(=O)C1=C(C(=O)OC)[C@@H]2N(C)c3ccccc3[C@@]23C[C@@H](C(=O)OC)N(C(=O)c2cccs2)C3=N1", "Potency": "inactive"},
      {"smiles": "C[C@H]1C[C@@H](C)O[C@@]2(C1)C(=O)N(CC1CC1)c1ccccc12", "Potency": "inactive"},
      {"smiles": "COC(=O)C1=C(C(=O)OC)[C@@H]2Nc3ccccc3[C@@]23C[C@@H](C(=O)OC)N(C(=O)NC(C)(C)C)C3=N1", "Potency": "inactive"},
      {"smiles": "c1ccc(CCc2nc(-c3ccccc3)oc2Nc2ccc3ccccc3c2)cc1", "Potency": "inactive"},
      {"smiles": "COC(=O)CCCC1=CC2=CC(=O)C(C)(OC(=O)c3cccs3)C(=O)C2=CN1CCc1c[nH]c2ccccc12", "note": "(stereo not given)", "Potency": "inactive"},
      {"smiles": "COC(=O)C12C[C@H](C)C3C(C)C(c4ccccc4C31)N2C(=O)C(F)(F)F", "note": "(stereo not given in full)", "Potency": "inactive"},
      {"smiles": "COC(=O)[C@H](Cc1ccccc1)NC(=O)O[C@@H]1C(=O)c2cc(Br)ccc2O[C@H]1c1ccc2c(c1)OCO2", "Potency": "inactive"},
      {"smiles": "CCN1C(=O)NC(CCc2ccccc2)C(C(=O)OC)=C1C", "note": "(stereo not given)", "Potency": "inactive"},
      {"smiles": "CCOC(=O)c1c(C(=O)OCC)c2c3ccccc3cc(C)n2c1C(=O)OC", "Potency": "inactive"},
      {"smiles": "Cc1ccc2[nH]c3nc(CCCn4ccnc4-c4ccccc4)nnc3c2c1", "Potency": "inactive"},
      {"smiles": "CC(C)=CCCC(C)=CCON=C1C[C@@H](O)[C@@H](O)[C@@H]2[C@H]3C(=O)N(C[C@@H]4CCCO4)C(=O)[C@@H]3CC[C@H]12", "Potency": "inactive"},
      {"smiles": "C[C@@H]1C=CCCO[C@]12C(=O)N(Cc1ccc(Br)cc1)c1cccc(Br)c12", "Potency": "inactive"},
      {"smiles": "CC1(OC(=O)C2CCCC2)C(=O)C=C2C=C(c3ccsc3)N(C3CCCCC3)C=C2C1=O", "note": "(stereo not given)", "Potency": "inactive"},
      {"smiles": "Cc1cc2c(c(=O)o1)[C@H]1O[C@](c3ccsc3)(Cc3ccccc31)O2", "Potency": "inactive"},
      {"smiles": "COC(=O)N[C@H](C[N+](=O)[O-])c1cccc(C)c1", "Potency": "inactive"},
      {"smiles": "COC(=O)C1=C(C(=O)OC)[C@@H]2N(C)c3ccccc3[C@@]23CCC(=O)N(CC(C)C)C3=N1", "Potency": "inactive"},
      {"smiles": "COc1cccc2c1[C@H](C=Cc1ccccc1)[C@@H]([C@H](O)CN=[N+]=[N-])OC2", "Potency": "inactive"},
      {"smiles": "COC(=O)N1C(C)=Cc2ccccc2C1CC(C)=CC(C)=O", "note": "(stereo not given)", "Potency": "inactive"},
      {"smiles": "C[C@H]1[C@@H](C(=O)N2CCCC2)CC(=O)C(=NOCc2ccccc2)C[C@H]1c1ccccc1", "Potency": "inactive"},
      {"smiles": "COc1ccc(NC(=O)N2CCc3nc(-c4ccccc4)c4c(c3C2)CO[C@@H](C)C4)cc1", "Potency": "inactive"},
      {"smiles": "C[C@@H]1CC[C@H]2C(=O)NC[C@@H](O)CN2[C@@H]1c1ccc(Br)cc1", "Potency": "inactive"},
      {"smiles": "COC1=C(C(=O)c2ccccc2)C(=O)[C@@]2(CC=C(C)C)CC(C#N)C[C@@]1(CC=C(C)C)C2=O", "note": "(stereo not given in full)", "Potency": "inactive"},
      {"smiles": "COC(=O)C1=C(C(=O)OC)[C@@H]2N(C)c3ccc(OC)cc3[C@@]23C[C@@H](C(=O)OC)N(C(=O)c2cccs2)C3=N1", "Potency": "inactive"}
    ]}
  ]
}
